Measurements published in PMC9911399, “Two distinct binding modes provide the RNA-binding protein RbFox with extraordinary sequence specificity”.
Numbering of substitutions follows the chain as printed; changes in the protein carry UniProt numbers. The full ranking holds about 16,000 sequences; the median of “ka relative to ugcaugu” is about 0.096, and the highest 2% start at about 0.35. The list comes from a sample in which the highest values are over-represented; it also holds similar and randomly drawn sequences.

T1: RBFOX1 RRM RbFoxmut (Fox-RRM*) (Homo sapiens, UniProt Q9NWB1 109-208, R118D;E147R;N151S;E152T)
T1 sequence: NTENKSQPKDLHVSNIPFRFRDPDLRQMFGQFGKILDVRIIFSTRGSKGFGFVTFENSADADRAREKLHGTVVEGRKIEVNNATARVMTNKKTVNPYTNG

B1: UACUGCC (DNA:RNA)
RNA: GGGAGACCGGAAUUCAGAUUGUCCUACUGCCUUAAAUCCCGUCGUAGCCACCA
DNA 1: CAATCTGAATTCCGGTCTCCC
DNA 2: TGGTGGCTACGACGGGATT
B2: CCGGCAC (DNA:RNA)
RNA: B1 RNA with U25C, A26C, C27G, U28G, G29C, C30A
DNA 1: CAATCTGAATTCCGGTCTCCC
DNA 2: TGGTGGCTACGACGGGATT
B3: CUGGUGA (DNA:RNA)
RNA: GGGAGACCGGAAUUCAGAUUGUCCCUGGUGAUUAAAUCCCGUCGUAGCCACCA
DNA 1: CAATCTGAATTCCGGTCTCCC
DNA 2: TGGTGGCTACGACGGGATT
B4: AGGAGUA (DNA:RNA)
RNA: B3 RNA with C25A, U26G, G28A, U29G, G30U
DNA 1: CAATCTGAATTCCGGTCTCCC
DNA 2: TGGTGGCTACGACGGGATT
B5: UAGUAGU (DNA:RNA)
RNA: B1 RNA with C27G, G29A, C30G, C31U
DNA 1: CAATCTGAATTCCGGTCTCCC
DNA 2: TGGTGGCTACGACGGGATT
B6: UCUCUCG (DNA:RNA)
RNA: B1 RNA with A26C, C27U, U28C, G29U, C31G
DNA 1: CAATCTGAATTCCGGTCTCCC
DNA 2: TGGTGGCTACGACGGGATT
B7: ACGUCAA (DNA:RNA)
RNA: B3 RNA with C25A, U26C, G28U, U29C, G30A
DNA 1: CAATCTGAATTCCGGTCTCCC
DNA 2: TGGTGGCTACGACGGGATT
B8: UUCCUAC (DNA:RNA)
RNA: B1 RNA with A26U, U28C, G29U, C30A
DNA 1: CAATCTGAATTCCGGTCTCCC
DNA 2: TGGTGGCTACGACGGGATT
B9: GAAAACG (DNA:RNA)
RNA: B1 RNA with U25G, C27A, U28A, G29A, C31G
DNA 1: CAATCTGAATTCCGGTCTCCC
DNA 2: TGGTGGCTACGACGGGATT
B10: CACCGGC (DNA:RNA)
RNA: B1 RNA with U25C, U28C, C30G
DNA 1: CAATCTGAATTCCGGTCTCCC
DNA 2: TGGTGGCTACGACGGGATT
B11: AGGAGGC (DNA:RNA)
RNA: B3 RNA with C25A, U26G, G28A, U29G, A31C
DNA 1: CAATCTGAATTCCGGTCTCCC
DNA 2: TGGTGGCTACGACGGGATT
B12: CGGCUUG (DNA:RNA)
RNA: B3 RNA with U26G, G28C, G30U, A31G
DNA 1: CAATCTGAATTCCGGTCTCCC
DNA 2: TGGTGGCTACGACGGGATT
B13: ACCAGGC (DNA:RNA)
RNA: B1 RNA with U25A, A26C, U28A, C30G
DNA 1: CAATCTGAATTCCGGTCTCCC
DNA 2: TGGTGGCTACGACGGGATT
B14: GUCGGCU (DNA:RNA)
RNA: B1 RNA with U25G, A26U, U28G, C31U
DNA 1: CAATCTGAATTCCGGTCTCCC
DNA 2: TGGTGGCTACGACGGGATT
B15: GGGCUUG (DNA:RNA)
RNA: B3 RNA with C25G, U26G, G28C, G30U, A31G
DNA 1: CAATCTGAATTCCGGTCTCCC
DNA 2: TGGTGGCTACGACGGGATT
B16: CCCCGGC (DNA:RNA)
RNA: B1 RNA with U25C, A26C, U28C, C30G
DNA 1: CAATCTGAATTCCGGTCTCCC
DNA 2: TGGTGGCTACGACGGGATT
B17: GUCCGGC (DNA:RNA)
RNA: B1 RNA with U25G, A26U, U28C, C30G
DNA 1: CAATCTGAATTCCGGTCTCCC
DNA 2: TGGTGGCTACGACGGGATT
B18: GGGGGGC (DNA:RNA)
RNA: B3 RNA with C25G, U26G, U29G, A31C
DNA 1: CAATCTGAATTCCGGTCTCCC
DNA 2: TGGTGGCTACGACGGGATT
B19: GGCUUGU (DNA:RNA)
RNA: B3 RNA with C25G, U26G, G27C, G28U, A31U
DNA 1: CAATCTGAATTCCGGTCTCCC
DNA 2: TGGTGGCTACGACGGGATT
B20: GUCGGGC (DNA:RNA)
RNA: B3 RNA with C25G, G27C, U29G, A31C
DNA 1: CAATCTGAATTCCGGTCTCCC
DNA 2: TGGTGGCTACGACGGGATT
B21: AGGCUUG (DNA:RNA)
RNA: B3 RNA with C25A, U26G, G28C, G30U, A31G
DNA 1: CAATCTGAATTCCGGTCTCCC
DNA 2: TGGTGGCTACGACGGGATT
B22: GUGGAAC (DNA:RNA)
RNA: B3 RNA with C25G, U29A, G30A, A31C
DNA 1: CAATCTGAATTCCGGTCTCCC
DNA 2: TGGTGGCTACGACGGGATT
B23: CAAUUGA (DNA:RNA)
RNA: B3 RNA with U26A, G27A, G28U
DNA 1: CAATCTGAATTCCGGTCTCCC
DNA 2: TGGTGGCTACGACGGGATT
B24: GGUCCAG (DNA:RNA)
RNA: GGGAGACCGGAAUUCAGAUUGUCCGGUCCAGUUAAAUCCCGUCGUAGCCACCA
DNA 1: CAATCTGAATTCCGGTCTCCC
DNA 2: TGGTGGCTACGACGGGATT
B25: GCCCCAG (DNA:RNA)
RNA: B24 RNA with G26C, U27C
DNA 1: CAATCTGAATTCCGGTCTCCC
DNA 2: TGGTGGCTACGACGGGATT
B26: CAUGAAU (DNA:RNA)
RNA: B3 RNA with U26A, G27U, U29A, G30A, A31U
DNA 1: CAATCTGAATTCCGGTCTCCC
DNA 2: TGGTGGCTACGACGGGATT
B27: AAUACGG (DNA:RNA)
RNA: B24 RNA with G25A, G26A, C28A, A30G
DNA 1: CAATCTGAATTCCGGTCTCCC
DNA 2: TGGTGGCTACGACGGGATT
B28: CUGUACC (DNA:RNA)
RNA: B3 RNA with G28U, U29A, G30C, A31C
DNA 1: CAATCTGAATTCCGGTCTCCC
DNA 2: TGGTGGCTACGACGGGATT
B29: AGCUGAC (DNA:RNA)
RNA: B1 RNA with U25A, A26G, C30A
DNA 1: CAATCTGAATTCCGGTCTCCC
DNA 2: TGGTGGCTACGACGGGATT
B30: GUCCAUG (DNA:RNA)
RNA: B24 RNA with G26U, U27C, C29A, A30U
DNA 1: CAATCTGAATTCCGGTCTCCC
DNA 2: TGGTGGCTACGACGGGATT
B31: AUGUUCG (DNA:RNA)
RNA: B3 RNA with C25A, G28U, G30C, A31G
DNA 1: CAATCTGAATTCCGGTCTCCC
DNA 2: TGGTGGCTACGACGGGATT
B32: AUGUAUA (DNA:RNA)
RNA: B3 RNA with C25A, G28U, U29A, G30U
DNA 1: CAATCTGAATTCCGGTCTCCC
DNA 2: TGGTGGCTACGACGGGATT
B33: AUGGAGA (DNA:RNA)
RNA: B3 RNA with C25A, U29A
DNA 1: CAATCTGAATTCCGGTCTCCC
DNA 2: TGGTGGCTACGACGGGATT
B34: AUGUCCG (DNA:RNA)
RNA: B3 RNA with C25A, G28U, U29C, G30C, A31G
DNA 1: CAATCTGAATTCCGGTCTCCC
DNA 2: TGGTGGCTACGACGGGATT
B35: AUGUGUA (DNA:RNA)
RNA: B3 RNA with C25A, G28U, U29G, G30U
DNA 1: CAATCTGAATTCCGGTCTCCC
DNA 2: TGGTGGCTACGACGGGATT
B36: AUGUUGU (DNA:RNA)
RNA: B3 RNA with C25A, G28U, A31U
DNA 1: CAATCTGAATTCCGGTCTCCC
DNA 2: TGGTGGCTACGACGGGATT
B37: AUGGAUG (DNA:RNA)
RNA: B3 RNA with C25A, U29A, G30U, A31G
DNA 1: CAATCTGAATTCCGGTCTCCC
DNA 2: TGGTGGCTACGACGGGATT
B38: AUGGAUC (DNA:RNA)
RNA: B3 RNA with C25A, U29A, G30U, A31C
DNA 1: CAATCTGAATTCCGGTCTCCC
DNA 2: TGGTGGCTACGACGGGATT
B39: CCAUGUA (DNA:RNA)
RNA: B3 RNA with U26C, G27A, G28U, U29G, G30U
DNA 1: CAATCTGAATTCCGGTCTCCC
DNA 2: TGGTGGCTACGACGGGATT
B40: ACCAUGU (DNA:RNA)
RNA: B3 RNA with C25A, U26C, G27C, G28A, A31U
DNA 1: CAATCTGAATTCCGGTCTCCC
DNA 2: TGGTGGCTACGACGGGATT
B41: AUGUUUG (DNA:RNA)
RNA: B3 RNA with C25A, G28U, G30U, A31G
DNA 1: CAATCTGAATTCCGGTCTCCC
DNA 2: TGGTGGCTACGACGGGATT

The binders below were run against T1, RBFOX1 RRM RbFoxmut (Fox-RRM*) (assay: EMSA; HiTS-Eq, 1 nM pool, 10 min; buffer printed only for the single-RNA assays: 10 mM Tris pH 7.5, 150 mM NaCl, 3.4 mM EDTA, 0.001% NP-40, 30 C). Details: tags: His6 N-terminal (pET28a); label: 5' 32P.
Outline: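 Purified wild-type or mutant RbFox RRM at increasing concentrations was equilibrated with 1 nM of 5′-radiolabelled RNA carrying 7 randomized nucleotides for 10 min in 50 µL. Unbound RNA was separated by 8% native PAGE and sequenced. Relative association constants came from read-count changes of each RNA species compared with the control reaction, normalised to the cognate motif.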
For B1, the binding signal was 0.217 KA relative to UGCAUGU.
In the case of B2, the binding signal is reported as 0.0571 KA relative to UGCAUGU.
For B3, the binding signal was 0.0924 KA relative to UGCAUGU.
With B4 the binding signal was 0.168 KA relative to UGCAUGU.
For B5, the binding signal was 0.121 KA relative to UGCAUGU.
B6 was tested, and the binding signal was 0.0757 KA relative to UGCAUGU.
With B7 the binding signal was 0.0727 KA relative to UGCAUGU.
With B8 the binding signal was 0.0836 KA relative to UGCAUGU.
For B9, the binding signal was 0.0811 KA relative to UGCAUGU.
B10 was tested, and the binding signal was 0.0862 KA relative to UGCAUGU.
With B11 the binding signal was 0.118 KA relative to UGCAUGU.
For B12, the binding signal was 0.431 KA relative to UGCAUGU.
With B13 the binding signal was 0.0949 KA relative to UGCAUGU.
In the case of B14, the binding signal is reported as 0.116 KA relative to UGCAUGU.
B15 was tested, and the binding signal was 0.371 KA relative to UGCAUGU.
With B16 the binding signal was 0.0573 KA relative to UGCAUGU.
With B17 the binding signal was 0.116 KA relative to UGCAUGU.
With B18 the binding signal was 0.0893 KA relative to UGCAUGU.
In the case of B19, the binding signal is reported as 0.359 KA relative to UGCAUGU.
For B20, the binding signal was 0.0929 KA relative to UGCAUGU.
With B21 the binding signal was 0.388 KA relative to UGCAUGU.
With B22 the binding signal was 0.112 KA relative to UGCAUGU.
In the case of B23, the binding signal is reported as 0.0875 KA relative to UGCAUGU.
With B24 the binding signal was 0.0861 KA relative to UGCAUGU.
B25 was tested, and the binding signal was 0.117 KA relative to UGCAUGU.
B26 was tested, and the binding signal was 0.114 KA relative to UGCAUGU.
In the case of B27, the binding signal is reported as 0.0866 KA relative to UGCAUGU.
For B28, the binding signal was 0.137 KA relative to UGCAUGU.
For B29, the binding signal was 0.109 KA relative to UGCAUGU.
For B30, the binding signal was 0.151 KA relative to UGCAUGU.
B31 was tested, and the binding signal was 0.412 KA relative to UGCAUGU.
In the case of B32, the binding signal is reported as 0.23 KA relative to UGCAUGU.
With B33 the binding signal was 0.139 KA relative to UGCAUGU.
With B34 the binding signal was 0.14 KA relative to UGCAUGU.
In the case of B35, the binding signal is reported as 0.364 KA relative to UGCAUGU.
In the case of B36, the binding signal is reported as 0.245 KA relative to UGCAUGU.
In the case of B37, the binding signal is reported as 0.64 KA relative to UGCAUGU.
In the case of B38, the binding signal is reported as 0.298 KA relative to UGCAUGU.
In the case of B39, the binding signal is reported as 0.2 KA relative to UGCAUGU.
B40 was tested, and the binding signal was 0.102 KA relative to UGCAUGU.
With B41 the binding signal was 0.626 KA relative to UGCAUGU.
